Test results: PubChem BioAssay (Tox21)
Unmarked numbers belong to inactive results. Records with an inconclusive call do not appear. Entries that show only a call come without a potency. Active and inactive are the calls of the source. Unless noted, calls come from the whole dose curve; as a rule, active = well fitted curve in the direction sought with a large enough effect in the repeat runs; inconclusive = weak or mixed curves; inactive = no such curve, though single readings can be large; an effect the other way counts as inactive or inconclusive.

Key:
[1] = A CellTox Green Cytotoxicity Assay to monitor cytotoxicity in HepG2 cells - 8 hour (AID 1224890); note: nearly all actives have a fitted effect of over 45% in size; note: potency is the fitted concentration of half-maximal effect
Outline: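 First, HepG2 cells (600/well) mixed with reagent were plated; second, after 5 h at 37 C they received compounds via pintool; third, fluorescence was measured at 0 h through 40 h at 8 h intervals.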

[2] = qHTS assay to identify small molecule antagonists of the androgen receptor (AR) signaling pathway using the MDA cell line in the presence of 0.5 nM R1881 - cell viability counter screen (AID 1259242); note: nearly all actives have a fitted effect of over 45% in size
Outline: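 qHTS format. MDA-kb2 (MMTV-luc, AR/GR responsive) + cpd + 0.5 nM R1881 final, 16 hr 37C/0% CO2 → CellTiter-Fluor 30 min → fluorescence intensity.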

[3] = target: Estrogen receptor (Homo sapiens) (UniProt P03372); assay: qHTS assay to identify small molecule antagonists of the estrogen receptor alpha (ER-alpha) signaling pathway using the BG1 cell line in the presence of 0.1 nM 17-beta-estradiol (AID 1259244); note: nearly all actives have a fitted effect of over 50% in size; note: potency is the fitted concentration of half-maximal effect
Estrogen receptor (Homo sapiens), sequence (P03372 whole entry, looked up): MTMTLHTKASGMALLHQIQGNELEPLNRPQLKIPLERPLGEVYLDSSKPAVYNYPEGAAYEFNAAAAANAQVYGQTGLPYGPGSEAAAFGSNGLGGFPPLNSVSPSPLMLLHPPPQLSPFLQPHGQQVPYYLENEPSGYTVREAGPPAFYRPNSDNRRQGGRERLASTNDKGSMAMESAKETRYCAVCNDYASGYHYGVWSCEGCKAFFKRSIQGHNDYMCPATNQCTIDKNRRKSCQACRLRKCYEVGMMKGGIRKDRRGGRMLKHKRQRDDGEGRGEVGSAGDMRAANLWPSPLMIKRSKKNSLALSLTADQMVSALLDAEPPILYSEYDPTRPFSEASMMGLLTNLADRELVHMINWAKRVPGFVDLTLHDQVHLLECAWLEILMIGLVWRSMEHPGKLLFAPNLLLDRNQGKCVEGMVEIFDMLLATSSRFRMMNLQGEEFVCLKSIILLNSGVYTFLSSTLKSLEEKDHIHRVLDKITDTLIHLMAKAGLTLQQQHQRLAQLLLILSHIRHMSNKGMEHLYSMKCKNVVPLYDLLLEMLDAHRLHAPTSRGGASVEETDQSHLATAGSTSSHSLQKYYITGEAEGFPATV
Outline: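 Reporter is a stably transfected luciferase under four estrogen responsive elements in VM7Luc4E2 cells expressing native full-length ER-alpha; inhibition of 0.1 nM (final) 17beta-estradiol-driven signal over 22 h is read by luminescence.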

[4] = qHTS assay to identify small molecule phospholipidosis (PLD) inducers (AID 1259344; active = well fitted curve in the direction sought with a large enough effect; an effect the other way counts as inactive or inconclusive)
Outline: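 Cells (HepG2, 900 per well) attach for 4 h, receive LipidTOX Red and compound together, incubate 24 h at 37 C, are fixed 30 min with paraformaldehyde/Hoechst, then imaged at one site per well.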

[5] = qHTS assay to identify small molecule HDAC inhibitors (AID 1259364); note: potency is the fitted concentration of half-maximal effect;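 note: wild-type HCT-116 cells with endogenous class I/II HDAC activity; nearly all actives have a fitted effect of over 45% in size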
Outline: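 Quantitative high-throughput format: overnight-seeded HCT-116 cells got compounds for 2 hr at 37C; HDAC-Glo I/II reagent added, 30 min RT, luminescence measured.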

[6] = qHTS assay to identify small molecule agonists of the sonic hedgehog signaling (Shh) pathway - cell viability counter screen (AID 1259366); note: nearly all actives have a fitted effect of over 50% in size
Outline: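 Viability measured fluorometrically (CellTiter-Fluor, 1hr, 37C) in 3T3 Gli1-Luc reporter cells after 23hr compound exposure within a 24hr incubation at 37C/5% CO2.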

[7] = qHTS assay to identify small molecule antagonists of the sonic hedgehog signaling (Shh) pathway - cell viability counter screen (AID 1259367); note: nearly all actives have a fitted effect of over 55% in size; note: potency is the fitted concentration of half-maximal effect
Outline: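 Cytotoxicity was assessed in parallel with Shh reporter activity by measuring live-cell protease fluorescence (CellTiter-Fluor) in NIH/3T3 cells stably carrying Gli1-Luc, treated with compound under conditioned medium stimulation for 23 hr plus 1 hr reagent incubation.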

[8] = qHTS assay to identify small molecule antagonists of the estrogen receptor alpha (ER-alpha) signaling pathway using the BG1 cell line in the presence of 0.1 nM 17-beta-estradiol - cell viability counter screen (AID 1259241); note: nearly all actives have a fitted effect of over 40% in size; note: potency is the fitted concentration of half-maximal effect
Outline: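 The cell line endogenously expresses full-length ER-alpha and carries four EREs driving luciferase. Cells are cultured 5 days hormone-free, treated 22 hr with compounds and 0.1 nM estradiol, then viability is read by fluorescence.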

[9] = target: Androgen receptor (Homo sapiens) (UniProt P10275); assay: qHTS assay to identify small molecule antagonists of the androgen receptor (AR) signaling pathway using the MDA cell line in the presence of 0.5 nM R1881 (AID 1259243); note: nearly all actives have a fitted effect of over 50% in size; note: potency is the fitted concentration of half-maximal effect
Androgen receptor (Homo sapiens), sequence (P10275 whole entry, looked up): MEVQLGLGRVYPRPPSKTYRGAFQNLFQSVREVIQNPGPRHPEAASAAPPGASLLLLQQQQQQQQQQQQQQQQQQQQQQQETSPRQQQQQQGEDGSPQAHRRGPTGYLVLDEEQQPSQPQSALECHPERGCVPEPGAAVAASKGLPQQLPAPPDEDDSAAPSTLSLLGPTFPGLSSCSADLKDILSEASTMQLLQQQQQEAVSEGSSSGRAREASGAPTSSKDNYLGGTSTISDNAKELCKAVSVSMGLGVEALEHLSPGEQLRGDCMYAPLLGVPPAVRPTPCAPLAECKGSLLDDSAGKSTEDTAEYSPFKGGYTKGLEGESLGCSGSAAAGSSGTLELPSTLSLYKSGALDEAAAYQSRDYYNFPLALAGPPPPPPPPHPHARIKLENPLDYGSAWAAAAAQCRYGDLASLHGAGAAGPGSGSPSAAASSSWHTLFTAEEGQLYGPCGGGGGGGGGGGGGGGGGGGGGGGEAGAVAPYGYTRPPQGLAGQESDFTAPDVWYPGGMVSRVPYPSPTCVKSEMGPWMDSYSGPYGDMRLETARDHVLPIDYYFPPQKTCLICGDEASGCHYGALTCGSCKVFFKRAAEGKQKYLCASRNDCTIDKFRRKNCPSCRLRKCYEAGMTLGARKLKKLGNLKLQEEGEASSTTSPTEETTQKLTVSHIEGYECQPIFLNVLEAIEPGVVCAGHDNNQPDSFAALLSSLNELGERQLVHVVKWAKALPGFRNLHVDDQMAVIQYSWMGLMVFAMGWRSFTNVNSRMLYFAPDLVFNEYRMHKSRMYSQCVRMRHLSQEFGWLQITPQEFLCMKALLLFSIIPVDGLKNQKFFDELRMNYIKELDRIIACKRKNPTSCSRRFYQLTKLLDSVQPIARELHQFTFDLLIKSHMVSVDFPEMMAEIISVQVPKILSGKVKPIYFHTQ
Outline: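 Antagonist mode quantitative HTS in MDA-kb2 MMTV-luciferase cells, agonist R1881 at 0.5 nM final, 16 hr exposure at 37C and 0% CO2, luminescent detection.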

[10] = qHTS assay to identify small molecule HDAC inhibitors - cell viability counter screen (AID 1259365); note: series mostly up to about 92 µM; nearly all actives have a fitted effect of over 50% in size
Outline: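 Viability readout: CellTiter-Glo luminescence. Wild-type HCT-116 cells, 2hr compound treatment following overnight attachment at 37 C.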

For `OC[C@H]1O[C@@H](n2cnc3c(=S)nc[nH]c32)[C@H](O)[C@@H]1O`, the Potency [1] was “inactive”, the Potency [2] was “inactive” and the Potency [3] was “inactive”. The Potency [4] was “inactive”, the Potency [5] was “inactive” and the Potency [6] was “inactive”. The Potency [7] was “inactive”.
In the case of `CC(C)C(O)(c1ccc(OC(F)(F)F)cc1)c1cncnc1` (stereo not given), the Potency [1] is reported as “inactive”, the Potency [8] is reported as “inactive” and the Potency [2] is reported as “inactive”. For the same compound, the Potency [5] was “inactive”, the Potency [6] was “inactive” and the Potency [7] was “inactive”.
For `CCOc1ccc(Cc2nccc3cc(OCC)c(OCC)cc23)cc1OCC`, the Potency [1] was “inactive”, the Potency [8] was “inactive” and the Potency [9] was 10.6 µM (active). For the same compound, the Potency [3] was 8.41 µM (active), the Potency [5] was “inactive” and the Potency [10] was “inactive”. The Potency [6] was “inactive” and the Potency [7] was “inactive”.
With `Nc1ccc(N=Nc2ccccc2)c(N)c1` the Potency [1] was “inactive”, the Potency [8] was 26.7 µM (active) and the Potency [3] was “inactive”. For the same compound, the Potency [5] was 1.5 µM (active) and the Potency [10] was “inactive”.
In the case of `C/C=C(/C(=C/C)c1ccc(O)cc1)c1ccc(O)cc1`, the Potency [1] is reported as 15.1 µM (active), the Potency [2] is reported as “inactive” and the Potency [3] is reported as “inactive”. For the same compound, the Potency [4] was “inactive”, the Potency [5] was “inactive” and the Potency [10] was “inactive”. For the same compound, the Potency [6] was “inactive”.
For `CCCCCCCC/C=C\CCCCCCCCO`, the Potency [1] was “inactive”, the Potency [8] was “inactive” and the Potency [2] was “inactive”. The Potency [5] was “inactive”, the Potency [6] was “inactive” and the Potency [7] was “inactive”.
For `Oc1cccc(O)c1O`, the Potency [1] was “inactive”, the Potency [2] was “inactive” and the Potency [3] was “inactive”. For the same compound, the Potency [4] was “inactive” and the Potency [7] was 48.1 µM (active).
With `c1ccc2c(c1)CCc1ccccc1N2` the Potency [1] was “inactive”, the Potency [8] was “inactive” and the Potency [2] was “inactive”. For the same compound, the Potency [10] was “inactive”, the Potency [6] was “inactive” and the Potency [7] was “inactive”.
With `Nc1nnc(-c2ccc([N+](=O)[O-])o2)o1` the Potency [1] was “inactive”, the Potency [8] was 61.1 µM (active) and the Potency [3] was 54.5 µM (active). The Potency [5] was “inactive”, the Potency [10] was “inactive” and the Potency [7] was 27.3 µM (active).
For `C=CCc1ccccc1OCC(O)CNC(C)C` (stereo not given), the Potency [1] was “inactive”, the Potency [2] was “inactive” and the Potency [9] was “inactive”. For the same compound, the Potency [5] was “inactive”, the Potency [10] was “inactive” and the Potency [6] was “inactive”. For the same compound, the Potency [7] was “inactive”.
For `C=Cc1ccc(S(=O)(=O)O)cc1`, the Potency [1] was 54.9 µM (active), the Potency [2] was “inactive” and the Potency [3] was “inactive”. For the same compound, the Potency [4] was “inactive”, the Potency [5] was “inactive” and the Potency [10] was “inactive”. For the same compound, the Potency [6] was “inactive”.
For `C[C@@H](CN(C)C)CN1c2ccccc2Sc2ccccc21`, the Potency [1] was “inactive”, the Potency [2] was “inactive” and the Potency [3] was “inactive”. The Potency [5] was “inactive”.
In the case of `CCCCCCC(C)(C)C(=O)O`, the Potency [1] is reported as “inactive”, the Potency [2] is reported as “inactive” and the Potency [9] is reported as “inactive”. For the same compound, the Potency [3] was “inactive”, the Potency [5] was “inactive” and the Potency [6] was “inactive”. For the same compound, the Potency [7] was “inactive”.
With `NC(=O)c1ccncc1` the Potency [1] was “inactive”, the Potency [2] was “inactive” and the Potency [9] was “inactive”. For the same compound, the Potency [5] was “inactive”, the Potency [10] was “inactive” and the Potency [6] was “inactive”. For the same compound, the Potency [7] was “inactive”.
For `O=C1c2ccccc2C(=O)C1(O)O`, the Potency [1] was “inactive”, the Potency [8] was “inactive” and the Potency [2] was “inactive”. The Potency [5] was “inactive” and the Potency [7] was 54.8 µM (active).
In the case of `c1ccc(C[n+]2cccc3ccccc32)cc1`, the Potency [1] is reported as “inactive”, the Potency [8] is reported as “inactive” and the Potency [3] is reported as 27.3 µM (active). For the same compound, the Potency [5] was “inactive”, the Potency [10] was “inactive” and the Potency [6] was “inactive”.
For `COC(=O)[C@H]1[C@H]2C[C@@H]3c4[nH]c5cc(OC)ccc5c4CCN3C[C@H]2C[C@@H](OC(=O)/C=C/c2ccc(O)c(OC)c2)[C@@H]1OC`, the Potency [1] was 26.8 µM (active), the Potency [2] was “inactive” and the Potency [9] was “inactive”. The Potency [3] was “inactive”, the Potency [5] was “inactive” and the Potency [10] was “inactive”. The Potency [6] was “inactive” and the Potency [7] was “inactive”.
With `C[C@H]1c2cccc(O)c2C(O)=C2C(=O)[C@]3(O)C(O)=C(C(N)=O)C(=O)[C@@H](N(C)C)[C@@H]3[C@@H](O)[C@@H]21` the Potency [1] was “inactive”, the Potency [2] was “inactive” and the Potency [9] was “inactive”. For the same compound, the Potency [3] was “inactive”, the Potency [5] was “inactive” and the Potency [10] was “inactive”.
For `CCC=CC#N`, the Potency [1] was “inactive”, the Potency [2] was “inactive” and the Potency [3] was “inactive”. The Potency [5] was 21 µM (active), the Potency [10] was “inactive” and the Potency [6] was “inactive”. The Potency [7] was “inactive”.
For `CC1(C)S[C@@H]2[C@H](NC(=O)C(c3ccccc3)S(=O)(=O)O)C(=O)N2[C@H]1C(=O)O` (stereo not given in full), the Potency [1] was “inactive”, the Potency [2] was “inactive” and the Potency [3] was “inactive”. For the same compound, the Potency [4] was “inactive”, the Potency [5] was “inactive” and the Potency [10] was “inactive”. The Potency [6] was “inactive” and the Potency [7] was “inactive”.
With `Cc1[nH]cnc1CN1CCc2c(c3ccccc3n2C)C1=O` the Potency [1] was “inactive”, the Potency [8] was “inactive” and the Potency [2] was “inactive”. The Potency [10] was “inactive”, the Potency [6] was “inactive” and the Potency [7] was “inactive”.
For `Oc1ccc(Cl)c2cccnc12`, the Potency [1] was “inactive”, the Potency [8] was “inactive” and the Potency [9] was 10.6 µM (active). The Potency [3] was 21.1 µM (active), the Potency [5] was “inactive” and the Potency [10] was “inactive”. For the same compound, the Potency [7] was 3.35 µM (active).
With `Brc1cc2ccccc2c2ccccc12` the Potency [1] was “inactive”, the Potency [8] was “inactive” and the Potency [3] was “inactive”. For the same compound, the Potency [5] was “inactive”, the Potency [10] was “inactive” and the Potency [6] was “inactive”. The Potency [7] was “inactive”.
In the case of `CCC(=O)C1CC(C(C)C)CC=C1C` (stereo not given), the Potency [1] is reported as “inactive”, the Potency [2] is reported as “inactive” and the Potency [9] is reported as “inactive”. For the same compound, the Potency [3] was “inactive”, the Potency [5] was “inactive” and the Potency [10] was “inactive”. For the same compound, the Potency [6] was “inactive” and the Potency [7] was “inactive”.
With `CCCCCCCCOc1ccc(C(=O)O)cc1` the Potency [1] was “inactive”, the Potency [8] was “inactive” and the Potency [2] was “inactive”. For the same compound, the Potency [10] was “inactive”, the Potency [6] was “inactive” and the Potency [7] was “inactive”.
For `C=COCC(C)C`, the Potency [1] was “inactive”, the Potency [2] was “inactive” and the Potency [3] was “inactive”. The Potency [5] was “inactive”, the Potency [10] was “inactive” and the Potency [6] was “inactive”. For the same compound, the Potency [7] was “inactive”.
With `CO/N=C(/C(=O)N[C@@H]1C(=O)N2C(C(=O)O)=C(COC(N)=O)CS[C@H]12)c1ccco1` the Potency [1] was “inactive”, the Potency [8] was “inactive” and the Potency [2] was “inactive”. For the same compound, the Potency [10] was “inactive”, the Potency [6] was “inactive” and the Potency [7] was “inactive”.
